RAM network inh = blocks the yeast RAM network. S. cerevisiae dse1pr::URA3 reporter, 5-FOA growth OD615, 2 d; analog-sensitive cbk1-as2 kinase mutant strain. hit rate 1.8% among 190,000. inhibition, % at 50 µM;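 active means inhibition above a set limit, 3 SD over mean compound inhibition, cut at about 8.4% in these data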;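 further: 0% = DMSO-only wells with no growth and 100% = 10 µM 1-NA-PP1 full growth; inhibition rescues growth on 5-FOA so higher OD means more RAM inhibition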
S1P4 antag = blocks the human S1P4 receptor; O95977; S1P4-expressing cells, antagonist mode, reporter read-out; inhibition, % at 4.98 µM; hit rate 0.26% among 220,000; AID 1510; in the data active means inhibition above about 29%;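 further: 0% = wells stimulated with agonist and 100% = vehicle wells without agonist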
S1P4 ag = human S1P4 receptor agonism | O95977 | S1P4-expressing cell line, agonist reporter assay | activation, % at 4.98 µM | hit rate 0.35% among 220,000; in the data active means activation above about 11%;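 further: 0% = DMSO vehicle and 100% = reference agonist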
ROMK mod = modulators of human ROMK potassium channel; P48048; Tet-inducible ROMK, thallium flux fluorescence; actives lie on both sides; B-score at 10 µM; hit rate 2% among 130,000; AID 1918;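 active means signal ratio slope over the read window, or its plate-corrected B-score, at least 3 SD from the plate mean, either direction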;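 further: B-score of the F/F0 ratio slope over 7 to 12 s after thallium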
Target sequence (P48048 whole entry, looked up): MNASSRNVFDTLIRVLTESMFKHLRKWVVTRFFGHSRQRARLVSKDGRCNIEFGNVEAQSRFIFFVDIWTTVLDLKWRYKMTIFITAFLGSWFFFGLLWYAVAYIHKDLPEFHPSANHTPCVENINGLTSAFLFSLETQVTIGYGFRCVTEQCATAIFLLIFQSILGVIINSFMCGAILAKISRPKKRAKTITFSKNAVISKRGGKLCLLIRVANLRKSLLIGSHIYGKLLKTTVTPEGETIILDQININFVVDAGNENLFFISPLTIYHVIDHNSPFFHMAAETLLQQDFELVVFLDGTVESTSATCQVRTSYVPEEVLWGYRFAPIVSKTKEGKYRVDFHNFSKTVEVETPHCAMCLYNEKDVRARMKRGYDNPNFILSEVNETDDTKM
S1P3 antag = blocks the human S1P3 receptor; Q99500; CHO S1P3 NFAT-BLA reporter, FRET fluorescence, antagonist mode; inhibition, % at 4.98 µM; hit rate 0.27% among 170,000; AID 485;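 active means inhibition above the plate cutoff, the mean inhibition of test wells on that plate plus 3 SD, cut at about 28% in these data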;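 further: cells challenged with S1P at its EC80 of 0.8 µM; blue over green emission ratio from cleaved BLA substrate after 4 h stimulation; 0% = S1P-stimulated wells and 100% = unstimulated DMSO-only wells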
Cl transport mod = KCC2 (human) Cl- transport modulation | Q9H2X9 | KCC2 cells, thallium flux FluoZin-2 fluorescence | B-score of Tl+ flux slope (higher = more flux/activation; lower = inhibition) at 10 µM | hit rate 2.2% among 190,000;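 active means thallium flux slope and its plate-corrected score both differing from the plate sample mean at a set confidence after two filtering rounds, in either direction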;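 further: slope of fluorescence scaled to starting intensity during 10 to 20 s after thallium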
S1P4 agonist cf = human S1P4 agonism, confirmation; activation, % at 4.98 µM; shares compounds with S1P4 ag; hit rate 7% among 740; S1P4 agonist cell-based reporter assay; in the data active means activation above about 12%;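 further: 0% = vehicle and 100% = full reference agonist response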
S1P1 agonist = counter-screen for S1P4 agonists: agonists of human S1P1; shares compounds with S1P4 ag; S1P1 agonist cell-based assay, activation; activation, % at 4.98 µM; hit rate 4% among 740; in the data active means activation above about 21%;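 further: 0% = vehicle wells and 100% = reference agonist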
Target sequence (P21453 whole entry, looked up): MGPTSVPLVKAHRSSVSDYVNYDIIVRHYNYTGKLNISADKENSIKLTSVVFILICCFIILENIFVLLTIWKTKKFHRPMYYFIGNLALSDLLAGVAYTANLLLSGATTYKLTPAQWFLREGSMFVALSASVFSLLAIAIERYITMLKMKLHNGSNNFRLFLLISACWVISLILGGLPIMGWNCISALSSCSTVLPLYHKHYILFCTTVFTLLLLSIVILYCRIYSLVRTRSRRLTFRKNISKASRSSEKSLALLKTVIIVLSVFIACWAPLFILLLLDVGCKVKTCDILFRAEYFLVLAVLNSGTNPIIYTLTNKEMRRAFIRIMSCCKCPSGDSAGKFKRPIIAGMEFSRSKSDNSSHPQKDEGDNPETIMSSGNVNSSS
S1P4 antag cf = confirmation of human S1P4 receptor antagonists | S1P4-expressing cell line, antagonist mode, reporter read-out | inhibition, % at 4.98 µM | AID 1524 | hit rate 71% among 520 | shares compounds with S1P4 antag; in the data active means inhibition above about 30%
S1P1 antagonist = human S1P1 antagonism as S1P4 antagonist counter-screen; shares compounds with S1P4 antag; cell-based S1P1 antagonist counterscreen, inhibition; inhibition, % at 4.98 µM; hit rate 37% among 520; in the data active means inhibition above about 40%;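 further: receptor stimulated with S1P near its EC80; 0% = agonist stimulated wells and 100% = vehicle only wells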
ROMK hit retest = confirmation of human ROMK potassium channel modulators; shares compounds with ROMK mod; ROMK thallium flux, fluorescence ratio; active compounds read low; normalized thallium flux (F/F0 slope) at 10 µM; hit rate 54% among 3,000; AID 1917;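 active means Flux at 10 µM at least 3 SD below or above vehicle control mean in one or both replicates; inconclusive means no clear call, values can overlap the other calls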
* marks the source's active call; other numbers are inactive results; i = inactive; ? = inconclusive; . = no result shown. Compounds with a hit are over-represented: about 5.1% of the library has one in this group of screens.

SMILES | RAM network inh | S1P4 antag | S1P4 ag | ROMK mod | S1P3 antag | Cl transport mod | S1P4 agonist cf | S1P1 agonist | others
Cc1ccc(OCCN2C(=O)C(=O)c3cccc(C)c32)cc1 | 2 | -16 | -1 | 0.71 | -17 | . | . | .
O=C(COC(=O)c1ccc2c(c1)S(=O)(=O)c1ccccc1C2=O)NC1CC1 | 3 | -3 | -1 | 0.47 | -14 | 0.11 | . | .
CS(=O)(=O)N(Cc1ccccc1)c1ccccc1C(=O)O | 0 | -1 | -1 | 1.4 | . | -0.075 | . | .
Cc1cc(Oc2ccc(-c3nnc(-c4ccccc4)o3)cc2[N+](=O)[O-])ccc1Cl | 1 | -2 | 14* | -0.19 | 11 | -0.2 | -1 | 2
CCn1nnc(NC(=O)C(c2ccccc2)c2ccccc2)n1 | 0 | -26 | 2 | -7.3* | -20 | 0.23 | . | . | ROMK hit retest=0.077
O=C(COC(=O)c1cc(=O)[nH]c(=O)[nH]1)Nc1cccc(S(=O)(=O)N2CCCCC2)c1 | 2 | -7 | 1 | -0.35 | -8 | 0.16 | . | .
CC(=O)NN1C(=O)c2ccc(Oc3ccc4c(c3)C(=O)N(NC(C)=O)C4=O)cc2C1=O | 4 | -11 | 23* | 1.6 | -10 | 0.17 | -2 | 0
N#C/C(=C\c1cccs1)C(=O)c1ccccc1Cl | . | 24 | 36* | . | 2 | -1.1 | -2 | -9 | ROMK hit retest=0.052*
O=C(NC(=S)NCC1CCCO1)c1ccco1 (stereo not given) | 0 | -5 | 14* | -0.34 | -1 | 1.8 | 0 | 0
COc1ccc(-n2cc(CNCCc3cscn3)c(-c3ccccc3Cl)n2)cc1 | 0 | -9 | 112* | -1.3 | -8 | 0.72 | -1 | -4
COCc1cc(C)nc(SCC(=O)Nc2ccc(C)c(C)c2)c1C#N | 2 | -7 | 0 | 0.67 | . | -0.6 | . | .
CCn1c(=O)c2c3c(sc2n2c(=S)[nH]nc12)CCC3 | -1 | -12 | 23* | 2.3* | . | 0.35 | -2 | -3 | ROMK hit retest=0.079
C=CCNC(=O)c1ccc(OC)cc1 | . | -2 | 15* | . | -16 | 0.071 | -1 | 4
O=C(Cn1cnc2c(cnn2-c2ccccc2)c1=O)NCCc1ccccc1 | 4 | -8 | 1 | . | -19 | -0.031 | . | .
CC1(C)CC(=O)C2=C(C1)N(c1cccc(Cl)c1)C(=O)NC2(C(F)(F)F)C(F)(F)F | 1 | -16 | 1 | -0.4 | -4 | 0.69 | . | .
CC(=O)c1cc2ccc(O)cc2oc1=O | . | -59 | 104* | -6.4* | -37 | i | 45* | 66* | ROMK hit retest=0.05*
Cc1ccc(N2CC(C(=O)O)CC2=O)cc1 (stereo not given) | 1 | -24 | 1 | -0.11 | -5 | -0.41 | . | .
COc1cccc(C2C3=C(CCCC3=O)NC3=C2C(=O)c2ccccc23)c1 (stereo not given) | 3 | -12 | 13* | 0.42 | -1 | -0.35 | -2 | -5
CN1CCN(C(=O)C(N)Cc2ccccc2)CC1 (stereo not given) | -2 | 4 | 18* | -0.56 | -7 | 0.71 | -2 | -1
N#Cc1cnn2ccc(-c3cc(N4CCOCC4)ccc3[N+](=O)[O-])nc12 | 2 | -10 | 14* | 0.03 | 17 | 0.71 | -2 | 3
CCO[C@@H]1OC(C(=O)N2CCN(Cc3ccccc3)CC2)=C[C@H](c2csc3ccccc23)[C@H]1CCCO | 1 | 11 | 0 | . | -12 | -2.2 | . | .
COc1ccc2cc(/C=N/NC(=O)c3ccc(CN(c4cccc(Cl)c4Cl)S(C)(=O)=O)cc3)c(Cl)nc2c1 | 7 | 16 | 43* | -0.51 | 4 | -0.51 | -2 | -5
N=c1n(CCN2CCCC2)c2ccccc2n1CC(O)c1ccc(Cl)c(Cl)c1 (stereo not given) | 2 | 38* | 55* | -3.4 | -3 | -0.032 | -3 | -14 | S1P4 antag cf=71*;S1P1 antagonist=60*
O=C(C1CCCN(S(=O)(=O)c2cccc3cccnc23)C1)N1CCN(c2ccc(F)cc2)CC1 (stereo not given) | 1 | -18 | 1 | . | -16 | . | . | . | ROMK hit retest=0.071
CN(C)C(=O)CSc1nc(SCC(=O)N(C)C)n(-c2ccccc2)n1 | 0 | 6 | 2 | -0.062 | 2 | . | . | .
SMILES | RAM network inh | S1P4 antag | S1P4 ag | ROMK mod | S1P3 antag | Cl transport mod | S1P4 agonist cf | S1P1 agonist | others
CCCCn1c(=NC(C)=O)c(C#N)cc2c(=O)n3cccc(C)c3nc21 | . | . | . | . | -1 | . | . | .
COc1cc2c(cc1OC)/C(=C/c1ccc(Br)cc1)C(=O)OC2 | 3 | -4 | 149* | -0.16 | -16 | 0.17 | -2 | -4
Cc1ccc(-c2csc(/C(C#N)=C(\O)CCl)n2)cc1 | 5 | -23 | 20* | -3.3* | 3 | -2.9 | -3 | -5 | ROMK hit retest=?
COc1ccc(N=c2oc3cc(O)ccc3cc2C(=O)NCC2CCCO2)c(OC)c1 (stereo not given) | 6 | -51 | 71* | . | -1 | -0.26 | 2 | -1
COc1ccc(NCC(=O)N/N=C2\CCCC(C)C2)cc1 (stereo not given) | 1 | -3 | 23* | 2.1* | 8 | 1.1 | -2 | -4 | ROMK hit retest=0.077
CN(C)c1ccc(N2C(=O)CC(Sc3ccccc3C(=O)O)C2=O)cc1 (stereo not given) | 0 | -1 | 11* | 0.95 | 1 | 1.6 | -1 | -7
Cc1cc(C)cc(NC(=O)N2CCCC2C(=O)Nc2ccc(-n3cnnn3)c(C)c2)c1 (stereo not given) | 5 | -14 | 0 | . | . | -0.6 | . | . | ROMK hit retest=0.076
Cn1nnc2ccccc2c1=O | 1 | 0 | 1 | 0.049 | -14 | 1.8 | . | .
CCCSc1nnc(NC(=O)Nc2ccc(F)cc2)s1 | 1 | -3 | 61* | -2 | . | -0.79 | -2 | 2 | ROMK hit retest=0.062*
O=C(Cn1ncc(Cl)c(Cl)c1=O)N1CCN(Cc2ccccc2)CC1 | 0 | 71* | -2 | -1.1 | -14 | -0.17 | . | . | S1P4 antag cf=118*;S1P1 antagonist=61*
O=c1c2oc3ccccc3c2ncn1Cc1ccc(F)cc1 | 3 | 10 | -2 | -0.58 | -15 | -0.03 | . | .
CCN1/C(=C/C(C)=C/c2sc3ccccc3[n+]2CC)Sc2ccccc21 | 0 | -5 | 0 | -1.2 | 13 | -0.038 | . | .
O=S(=O)(c1ccccc1)N(CC(O)COc1ccccc1)c1ccccc1 (stereo not given) | . | 3 | 0 | . | -8 | . | . | .
Cc1ccc(Nc2cc(C)c3ccc(O)cc3n2)cc1C | . | 75* | 11* | -0.0016 | 2 | 1.6 | -2 | 0 | S1P4 antag cf=80*;S1P1 antagonist=20
C=CCn1c(=N)c(C(=O)NCCCOC)cc2c(=O)n3ccccc3nc21 | 0 | -13 | 11* | . | -3 | 0.22 | 8 | 9

Assay outcomes as filed in PubChem.
